Test [1] in a line: Tanguay_ZF_120hpf_JAW_legacy: (Legacy) Oregon State University Tanguay Lab 120 Hour Post-fertilization zebrafish Assay for Jaw Malformation (AID 2283638).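 As to AC50: active means more embryos with jaw malformation than DMSO controls.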 The essentials:
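Binary jaw-malformation call at 120 hpf by brightfield microscopy. Embryos (Tropical 5D strain, chorion removed at 4 hpf) were dosed statically at 6 hpf, one per well, at 28C with 0.64% DMSO. Embryos that died were not scored.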

A short description of test [2]: Tanguay_ZF_120hpf_PE_legacy: (Legacy) Oregon State University Tanguay Lab 120 Hour Post-fertilization zebrafish Assay for Pericardial Edema (AID 2283640).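 As to AC50: potency for increased incidence of pericardial edema versus DMSO baseline.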 The essentials:
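Scoring was binary, by brightfield microscopy at 120 hpf, and skipped where mortality occurred. Wild-type embryos were kept under sealed, foil-covered static exposure at 28C in 0.64% (vol/vol) DMSO.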

The nature of test [3]: Tanguay_ZF_120hpf_BRAI_legacy: (Legacy) Oregon State University Tanguay Lab 120 Hour Post-fertilization zebrafish Assay for Brain Malformation (AID 2283641). The essentials:
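Binary brightfield scoring of brain malformation at 120 hpf in Tropical 5D larvae held under static exposure at 28C (0.64% v/v DMSO), non-mortality endpoints skipped if dead. Positive control: 5uM trimethyltin chloride; fit versus DMSO.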

The nature of test [4]: Tanguay_ZF_120hpf_PFIN_legacy: (Legacy) Oregon State University Tanguay Lab 120 Hour Post-fertilization zebrafish Assay for Pectoral Fin Malformation (AID 2283648).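 Also: each larva judged yes or no for fin defect by brightfield with dead larvae skipped.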 The essentials:
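Dechorionated Tropical 5D wild-type zebrafish embryos, one per well, statically exposed from 6 to 120 hpf at 28C with 0.64% DMSO final. Pectoral fin malformation scored present/absent by brightfield at 120 hpf; not scored in dead embryos.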

Test [5] in a line: Tanguay_ZF_120hpf_CFIN_legacy: (Legacy) Oregon State University Tanguay Lab 120 Hour Post-fertilization zebrafish Assay for Caudal Fin Malformation (AID 2283649). The essentials:
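Binary brightfield scoring of caudal fin defects at 120 hpf after static, light-shielded exposure at 28C from 6 hpf. Tropical 5D embryos, chorion removed with pronase at 4 hpf, final DMSO 0.64%.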

Test [6] is described as follows: Tanguay_ZF_120hpf_PIG_legacy: (Legacy) Oregon State University Tanguay Lab 120 Hour Post-fertilization zebrafish Assay for Pigmentation Malformation (AID 2283650). The essentials: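 Dechorionated Tropical 5D wild-type embryos, one per well from 6 hpf, statically exposed at 28C in the dark until 120 hpf, 0.64% DMSO final. Pigmentation scored present/absent by brightfield microscopy; dead embryos not scored; fitted versus DMSO.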

The nature of test [7]: Tanguay_ZF_120hpf_CIRC_legacy: (Legacy) Oregon State University Tanguay Lab 120 Hour Post-fertilization zebrafish Assay for Circulatory Malformation (AID 2283651). The essentials: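 Using wild-type Tropical 5D zebrafish, we exposed dechorionated embryos from 6 to 120 hpf in embryo medium with 0.64% DMSO. Circulatory defects were scored as present or absent; 5uM trimethyltin chloride served as positive control.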

Test [8] is described as follows: Tanguay_ZF_120hpf_SWIM_legacy: (Legacy) Oregon State University Tanguay Lab 120 Hour Post-fertilization zebrafish Assay for Swim Bladder Malformation (AID 2283654).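 Also: swim bladder malformation in each larva scored yes or no under brightfield.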 The essentials:
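Dechorionated wild-type Tropical 5D zebrafish embryos, one per well from 6 hpf, were statically exposed at 28C until 120 hpf in 0.64% DMSO. Swim bladder malformation scored as present/absent by brightfield microscopy; not scored in dead larvae.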

Test [9] can be described thus: Tanguay_ZF_120hpf_TRUN_legacy: (Legacy) Oregon State University Tanguay Lab 120 Hour Post-fertilization zebrafish Assay for Truncated Body (AID 2283655). The essentials: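 Binary presence/absence of truncated body is recorded at 120 hpf by brightfield, with non-mortality endpoints skipped after death. Exposure is static from 6 hpf in sealed dark plates at 28C, using dechorionated wild-type zebrafish, 0.64% DMSO.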

Test [10] can be described thus: Tanguay_ZF_120hpf_NC_legacy: (Legacy) Oregon State University Tanguay Lab 120 Hour Post-fertilization zebrafish Assay for Notochord and Tail Malformation (AID 2283656). The essentials: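 Dechorionated 5D zebrafish, 1/well from 6 hpf; static exposure to 120 hpf, 28C, sealed, dark; final DMSO 0.64% v/v. NC scored binary (present/absent); dead embryos not scored. Fit vs DMSO baseline, gain direction.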

The nature of test [11]: Tanguay_ZF_120hpf_TR_legacy: (Legacy) Oregon State University Tanguay Lab 120 Hour Post-fertilization zebrafish Assay for Touch Response (AID 2283667). The essentials: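 Tropical 5D wild-type zebrafish embryos statically exposed to 120 hpf at 28°C, sealed and dark-covered, 0.64% DMSO final; touch response scored as present/absent by brightfield microscopy at 120 hpf. Trimethyltin chloride 5 uM positive control; dead embryos not scored.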

Test [12] in a line: Tanguay_ZF_120hpf_SOMI_legacy: (Legacy) Oregon State University Tanguay Lab 120 Hour Post-fertilization zebrafish Assay for Somite Malformation (AID 2283647). The essentials:
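Binary somite-defect scoring at 120 hpf, omitted for embryos that died, in wild-type (Tropical 5D) zebrafish with chorion removed by pronase at 4 hpf; static exposure began 6 hpf, single embryos per well, 28C, 0.64% DMSO; fitted positive versus DMSO.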

Read-out in test [13]: kallikrein-3 (KLK3), KLK3 (gene 354)
As to the kind of experiment: LTEA_HepaRG_KLK3: Life Technologies and Expression Analysis (LTEA) Assay for kallikrein-3 (KLK3) using HepaRG (AID 2283652; active = hit-call score of the fitted dose curve at least 0.9, where 1 is the maximum; inactive = score below 0.9). Particulars: mRNA level, 48 h; actives raise or lower the signal. The essentials: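 Differentiated human HepaRG cells in serum-free induction medium exposed 48 h in duplicate, eight-point half-log series from 100 uM in 0.5% DMSO. KLK3 mRNA by qRT-PCR, normalised to ACTB, GAPDH, POLR2A; bidirectional fit versus DMSO.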

Read-out in test [14]: solute carrier (SLC22A6), SLC22A6 (gene 9356)
As to the kind of experiment: LTEA_HepaRG_SLC22A6: Life Technologies and Expression Analysis (LTEA) Assay for solute carrier (SLC22A6) using HepaRG (AID 2283653; active = hit-call score of the fitted dose curve at least 0.9, where 1 is the maximum; inactive = score below 0.9). Particulars: mRNA level, 48 h; actives raise or lower the signal. The essentials: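 SLC22A6 transcript was measured by TaqMan qRT-PCR, normalized to three housekeeping genes, after 48 h duplicate exposure of HepaRG cells (100 uM top, half-log steps, 0.5% DMSO); bidirectional fit against vehicle.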

Read-out in test [15]: solute carrier (SLC10A1), SLC10A1 (gene 6554)
As to the kind of experiment: LTEA_HepaRG_SLC10A1: Life Technologies and Expression Analysis (LTEA) Assay for solute carrier (SLC10A1) using HepaRG (AID 2283657; active = hit-call score of the fitted dose curve at least 0.9, where 1 is the maximum; inactive = score below 0.9). The conditions noted are these: mRNA level, 48 h; actives raise or lower the signal. The essentials:
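HepaRG cells (single lot) exposed 48 h in serum-free induction medium, 8-point half-log series from 100 uM top in 0.5% DMSO, duplicate. SLC10A1 mRNA by qRT-PCR normalised to ACTB, GAPDH, POLR2A; bidirectional fit versus DMSO.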

Read-out in test [16]: matrix metalloproteinase-1 (MMP1), MMP1 (gene 4312)
As to the kind of experiment: LTEA_HepaRG_MMP1: Life Technologies and Expression Analysis (LTEA) Assay for matrix metalloproteinase-1 (MMP1) using HepaRG (AID 2283658; active = hit-call score of the fitted dose curve at least 0.9, where 1 is the maximum; inactive = score below 0.9). Particulars: mRNA level, 48 h; actives raise or lower the signal. The essentials:
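qRT-PCR (TaqMan, Fluidigm arrays) of MMP1 transcript, normalized against three housekeeping genes and fitted in both directions relative to 0.5% DMSO vehicle. Human HepaRG cultures received duplicate 48 h exposures across 8 points, highest 100 uM with half-log steps.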

Read-out in test [17]: Cytochrome P450 (CYP24A1_1), CYP24A1 (gene 1591)
Description: LTEA_HepaRG_CYP24A1_1: Life Technologies and Expression Analysis (LTEA) Assay for Cytochrome P450 (CYP24A1_1) using HepaRG (AID 2283671; active = hit-call score of the fitted dose curve at least 0.9, where 1 is the maximum; inactive = score below 0.9). The conditions noted are these: mRNA level, 48 h; actives raise or lower the signal. The essentials: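 Differentiated human HepaRG cells in serum-free induction medium, exposed 48 h in duplicate to eight half-log concentrations from 100 uM top, 0.5% DMSO. Transcript measured by TaqMan qRT-PCR, normalised to ACTB, GAPDH, POLR2A; bidirectional fitting versus DMSO.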

Test [18] relates to Thyroperoxidase (TPO), gene 54314. As to the kind of experiment: CCTE_Simmons_AUR_rTPO: CCTE's Amplex UltraRed Assay for Thyroperoxidase (TPO) Inhibition, Simmons Lab (AID 2283662).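 Also: potency for loss of signal meaning inhibition of peroxidase activity.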 The essentials: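 Endpoint is decreased Amplex UltraRed fluorescence after a 30-min, 37C reaction of rat thyroid microsomes with 300 uM H2O2. Eight test concentrations (5 nM–87.5 uM final) in 0.5% DMSO, three biological replicates each.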

Test [19] in a line: CCTE_Simmons_CellTiterGLO_HEK293T: Viability Assessment in CCTE's Assays for Thyroperoxidase (TPO) Inhibition, Simmons Lab (AID 2283665).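 As to AC50: cells exposed to compound for 24 h before readout; actives reduce ATP signal below DMSO vehicle meaning cytotoxicity.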 The essentials:
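Cytotoxicity counter-screen: human HEK293T cells in low-serum (1% FBS) medium receive test chemical, 5 nM to 87.5 uM final, for 24 h; ATP is quantified by luciferase luminescence.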

The nature of test [20]: Tanguay_ZF_120hpf_OTIC_legacy: (Legacy) Oregon State University Tanguay Lab 120 Hour Post-fertilization zebrafish Assay for Otic Vesicle Malformation (AID 2283639). The essentials:
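Otic vesicle malformation is read as a yes/no morphology call at 120 hpf. Exposure is static at 28C with 0.64% (vol/vol) DMSO; embryos that die are excluded from non-mortality endpoints.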

The source of these data is PubChem BioAssay (EPA / NIEHS).

SMILES strings stand for the structures. Results filed as inconclusive are left out. Active and inactive are the calls of the source. The calls were made as follows, unless noted: active = hit-call score of the fitted dose curve at least 0.9, where 1 is the maximum; inconclusive = response in the unintended direction; inactive = score below 0.9.

With `O=C(O)Cc1ccccc1Nc1c(Cl)cccc1Cl`, the call in test [1], in [2], in [3], in test [4], in test [5] and in test [6] was inactive. The outcome in test [7], in [8], in test [9], in test [10] and in test [11] was inactive.

Regarding `CCCCCCCCCCC`, the result in test [1], in test [2], in [3], in test [12], in test [4] and in test [5] was inactive. Moreover, the call in test [6], in test [7], in test [13], in test [14], in test [8] and in [9] was inactive. Moreover, the result in test [10], in [15], in [16], in test [11] and in test [17] was inactive.

For the compound `Cc1oc(-c2ccccc2)nc1CCOc1cccc2c1ccn2CCC(=O)O`, the call in [1], in [2], in test [3], in test [12], in test [4] and in test [6] was inactive. For the same compound, the result in [7], in test [8], in [9], in test [10], in test [19] and in test [11] was inactive. Further, the AC50 (in general, the concentration at which the activity in the assay is half-maximal) in [18] was 28.8 µM (active).

As for `COC(=O)c1ccc(O)cc1`, the compound was classed as inactive in test [1], in test [2], in [3], in [12], in test [4] and in test [5]. Also, the outcome in test [6], in test [7], in [8], in test [9], in test [10] and in test [11] was inactive.

As to `Oc1ccc2c(c1)OC[C@@H](N1CCC(O)(c3ccc(F)cc3)CC1)[C@H]2O`, the outcome in test [1], in test [2], in test [3], in [12], in test [4] and in test [5] was inactive. For the same compound, the call in test [6], in test [7], in test [8], in test [9], in test [10] and in [11] was inactive.

Regarding `CCNc1cccc(C)c1`, the compound was called inactive in test [1], in test [2], in test [3], in test [4], in [5] and in [6]. Besides, the compound was called inactive in test [7], in test [8], in test [9], in test [19] and in test [11]. Besides, the AC50 in [18] is 12.1 µM (active).

Regarding `CCCc1cc(=O)[nH]c(=S)[nH]1`, the call in [1], in [2], in [3], in [4], in test [5] and in test [6] was inactive. For the same compound, the compound was classed as inactive in test [8], in [9], in [10], in test [19] and in test [11]. In addition, in [18], the AC50 was 0.285 µM (active).

For `CC(C)(C)c1cc(O)c(C(C)(C)C)cc1O`, the AC50 was 47.5 µM (active) in [1]; 34.3 µM (active) in test [2]; 3.58 µM (active) in test [18]; 27.5 µM (active) in [19]; 34.6 µM (active) in test [11]. Further, the call in [3], in test [5], in [6], in test [7], in test [8] and in [9] was inactive.

For `OC[C@@H](O)[C@@H](O)[C@H](O)[C@H](O)CO`, the call in test [1], in [2], in test [3], in test [4], in [5] and in [6] was inactive. The call in test [8], in test [10] and in test [11] was inactive.

As to `CC(=O)C(C)=CC1C(C)=CCCC1(C)C` (stereo not drawn), the result in test [20], in test [2], in test [3], in test [4], in [5] and in test [6] was inactive. For the same compound, the outcome in test [7], in test [9] and in test [10] was inactive.
